PD-1 reverse act = activators reversing PD-1 mediated T-cell inhibition. primary human CD4 T cells, PD-L1 beads, CellTiter-Glo 96 h. activation, % (test concentration not listed). 29,000 tested, under 10 active. AID 2316; call rule not given here
MITF inh = blocks MITF activity | TRPM1 promoter luciferase, luminescence, 24 h | inhibition, % (no concentration beside the values) | hit rate 0.28% among 37,000; in the data active means inhibition above about 85%; inconclusive means no clear call, values can overlap the other calls; inactive means below about 68%;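 further: human melanocyte line stably carrying TRPM1 promoter luciferase reporter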
NOMO-1 viab = STK33 inhibitor candidate reducing NOMO-1 cell viability; inhibition, % (no concentration beside the values); hit rate 7.5% among 37,000; AID 2330; NOMO-1 AML viability, CellTiter-Glo luminescence, 72 h; in the data active means inhibition above about 80%; inconclusive means no clear call, values can overlap the other calls
Shh pathway inh = Sonic Hedgehog pathway inhibition; Shh-LIGHT2 Gli-luciferase reporter, 30 h; inhibition, % (concentration not given with the values); hit rate 2.1% among 22,000; AID 2313;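 active means mean inhibition across valid replicates above about 65%, limit read from the data; inconclusive means mean under the limit, yet half or more replicates past it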;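 further: pathway switched on by Shh-conditioned medium diluted 1 in 25 in low serum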
Each line names hits and unclear results; the compound was inactive in the other large screens; ! = not active in a repeat. An excerpt weighted towards active compounds, which were near 7.9% of everything screened.

C[C@H]1CN([C@@H](C)CO)C(=O)Cc2cc(NC(=O)Nc3ccc(C(F)(F)F)cc3)ccc2O[C@@H]1CN(C)Cc1ccc2c(c1)OCO2	none (no result: PD-1 reverse act)
Cc1ccc(C)c(NC(=O)CC2C(=O)N(c3ccccc3)C(=S)N2Cc2ccco2)c1 (stereo unspecified)	none (no result: Shh pathway inh)
S=C(NCc1ccccc1Cl)NC12CC3CC(CC(C3)C1)C2	NOMO-1 viab 115, Shh pathway inh inconclusive
C[C@H](CO)N1C[C@H](C)[C@H](CN(C)Cc2ccc(Oc3ccccc3)cc2)Oc2ccc(NS(=O)(=O)c3ccc(Cl)cc3)cc2CC1=O	NOMO-1 viab 116
C[C@H]1CN([C@@H](C)CO)C(=O)Cc2cc(NS(=O)(=O)c3ccc(Cl)cc3)ccc2O[C@@H]1CN(C)Cc1ccc(Cl)c(Cl)c1	NOMO-1 viab 84
COC(=O)c1ccccc1NC(=O)c1c(NC(=O)CN2CCCCCC2)sc2c1CCC2	none (no result: Shh pathway inh)
C[C@@H]1CN([C@H](C)CO)C(=O)Cc2cc(NS(=O)(=O)c3ccc(Cl)cc3)ccc2O[C@@H]1CN(C)CC1CCCCC1	NOMO-1 viab 114
c1ccc(C(c2ccccc2)N2CCC2)cc1	none
N#CC(=C1SCCCS1)S(=O)(=O)c1cccs1	none
CCc1cc(-c2n[nH]c(C)c2-c2nc(C)cs2)c(O)cc1OCc1ccc([N+](=O)[O-])cc1	NOMO-1 viab 109.2 (no result: Shh pathway inh)
C[C@@H]1CN([C@@H](C)CO)C(=O)c2cc(NC(=O)Nc3ccc4c(c3)OCO4)ccc2O[C@@H]1CN(C)S(=O)(=O)c1ccc(F)cc1	none
O=C1C(SCCO)=C(SCCO)C(=O)c2ccccc21	MITF inh 103, NOMO-1 viab 114, Shh pathway inh 104 (no result: PD-1 reverse act)
C[C@@H]1CCCCO[C@@H](CN(C)C(=O)NC2CCCCC2)[C@@H](C)CN([C@H](C)CO)C(=O)c2cc(NC(=O)Nc3ccc(C(F)(F)F)cc3)ccc2O1	NOMO-1 viab 99.5
Cc1ccc(C(C)C)c(OCc2ccc(C(=O)Nc3sc4c(c3C#N)CCCC4)o2)c1	none (no result: Shh pathway inh)
CC(=O)Nc1ccc(S(=O)(=O)NCc2ccc3[nH]c4c(c3c2)CCCC4)cc1	none (no result: Shh pathway inh)
COc1ccc(NC(=O)Nc2cccc3c2O[C@H](CN(C)Cc2ccc(C(F)(F)F)cc2)[C@@H](C)CN([C@H](C)CO)C3=O)cc1	NOMO-1 viab 106
COC(=O)c1cc(NC(=O)CSc2nc(Nc3ccccc3)nc(N3CCOCC3)n2)ccc1Cl	NOMO-1 viab 117 (no result: Shh pathway inh)
COc1cc2c(cc1-c1coc3c4c(ccc3c1=O)OC(C)(C)C=C4)OCO2	NOMO-1 viab 87
Cc1c(Cl)cccc1NC(=O)CSc1nc(-c2ccccc2)cs1	none (no result: PD-1 reverse act, Shh pathway inh)
C[C@H](CO)N1C[C@H](C)[C@@H](CN(C)Cc2ccc(Cl)c(Cl)c2)Oc2ccc(NC(=O)Nc3ccc4c(c3)OCO4)cc2C1=O	NOMO-1 viab 101
COc1ccc(NC(=O)Nc2cccc3c2O[C@H](CN(C)S(=O)(=O)c2ccc(OC)cc2)[C@@H](C)CN([C@H](C)CO)C3=O)cc1	none
COc1ccc(S(=O)(=O)Nc2ccc3c(c2)CC(=O)N([C@@H](C)CO)C[C@H](C)[C@@H](CN(C)Cc2ccc(-c4ccccc4)cc2)O3)cc1	NOMO-1 viab 125 (no result: PD-1 reverse act)
O=C(CSc1nc(Nc2ccccc2)nc(N2CCOCC2)n1)Nc1ccccc1Cl	none (no result: Shh pathway inh)
C[C@H](CO)N1C[C@H](C)[C@H](CN(C)Cc2ccc(C(F)(F)F)cc2)Oc2c(NC(=O)Nc3ccc4c(c3)OCO4)cccc2C1=O	NOMO-1 viab inconclusive
C=CCNC(=S)N1N=C2c3ccccc3CCC2C1c1ccccc1Cl (stereo unspecified)	NOMO-1 viab 109.2 (no result: Shh pathway inh)
C[C@H](CO)N1C[C@H](C)[C@@H](CN(C)Cc2ccc(C(=O)O)cc2)Oc2c(NC(=O)Nc3cccc4ccccc34)cccc2C1=O	none
O=C(CC1(O)C(=O)N(Cc2ccc(Cl)c(Cl)c2)c2ccccc21)c1cccc([N+](=O)[O-])c1 (stereo unspecified)	NOMO-1 viab 108 (no result: Shh pathway inh)
C[C@H](CO)N1C[C@H](C)[C@H](CN(C)S(=O)(=O)c2ccc(F)cc2)Oc2ccc(NC(=O)Nc3ccc(F)cc3)cc2CC1=O	NOMO-1 viab 126
Cc1cc2c(C(C)C)c(O)c(O)c(C=O)c2c(O)c1-c1c(C)cc2c(C(C)C)c(O)c(O)c(C=O)c2c1O	NOMO-1 viab 110.7, Shh pathway inh 68.2! (no result: PD-1 reverse act)
CN1C(C(=O)c2ccccc2)C(=O)c2ccccc2S1(=O)=O (stereo unspecified)	none
C[C@H](CO)N1C[C@H](C)[C@H](CN(C)Cc2ccc(C(F)(F)F)cc2)Oc2c(NC(=O)c3ccc(-c4nccs4)cc3)cccc2C1=O	NOMO-1 viab 98 (no result: PD-1 reverse act)
CC1(C)C(=O)C=C[C@@]2(C)C1CC(=O)[C@@]1(C)C3=CC(=O)O[C@@H](c4ccoc4)[C@]3(C)CCC12 (stereo partly specified)	none (no result: PD-1 reverse act)
C[C@H]1CN([C@@H](C)CO)C(=O)c2cccc(NC(=O)Nc3ccc(C(F)(F)F)cc3)c2O[C@@H]1CN(C)Cc1ccc(C(F)(F)F)cc1	NOMO-1 viab 113
Cc1ccc(S(=O)(=O)/C(C#N)=C/Nc2cc(C(F)(F)F)cc(C(F)(F)F)c2)cc1	NOMO-1 viab 89, Shh pathway inh 101
CCN(CC)C(=S)NC(=S)c1ccc(C)cc1	NOMO-1 viab 122
C[C@H]1CN([C@@H](C)CO)C(=O)c2cc(NC(=O)Nc3ccccc3)ccc2O[C@@H]1CN(C)C(=O)Nc1ccc(C(F)(F)F)cc1	none
C[C@@H]1CN([C@@H](C)CO)C(=O)Cc2cc(NC(=O)CCCCCC(=O)Nc3ccccc3N)ccc2O[C@@H]1CN(C)Cc1ccncc1	none (no result: Shh pathway inh)
Cc1cc(-c2nnc(SCC(=O)c3ccccc3Cl)n2C)no1	none
CC(C)(C)C(=O)CC(Nc1ccccc1)c1ccc(Cl)cc1 (stereo unspecified)	none (no result: Shh pathway inh)
C[C@@H]1CN([C@H](C)CO)C(=O)c2cccc(NC(=O)c3cnccn3)c2O[C@H]1CN(C)Cc1ccc(Cl)c(Cl)c1	NOMO-1 viab 96
COc1ccc(NC(=O)Nc2cccc3c2O[C@@H](CN(C)Cc2ccc(C(F)(F)F)cc2)[C@H](C)CN([C@@H](C)CO)C3=O)cc1	NOMO-1 viab 98
CC1CCc2c(sc3ncnc(SCC(=O)Nc4cccc(Cl)c4Cl)c23)C1 (stereo unspecified)	none (no result: Shh pathway inh)
COc1ccc(NC(=O)Nc2cccc3c2O[C@H](CN(C)Cc2ccc(C(=O)Nc4ccccc4N)cc2)[C@H](C)CN([C@@H](C)CO)C3=O)cc1	NOMO-1 viab 127 (no result: Shh pathway inh)
C[C@H](CO)N1C[C@H](C)[C@@H](CN(C)Cc2ccc(C(F)(F)F)cc2)Oc2c(NC(=O)Nc3ccc4c(c3)OCO4)cccc2C1=O	NOMO-1 viab 105
COc1ccc(S(=O)(=O)Nc2ccc3c(c2)CC(=O)N([C@@H](C)CO)C[C@H](C)[C@H](CN(C)Cc2ccc(Oc4ccccc4)cc2)O3)cc1	none
C[C@H](CO)N1C[C@H](C)[C@H](CN(C)Cc2ccc(Cl)c(Cl)c2)Oc2ccc(NS(=O)(=O)c3ccc(F)cc3)cc2CC1=O	NOMO-1 viab 107
C#C[C@]1(O)CCC2C3CCc4cc(O)ccc4C3CC[C@@]21C (stereo partly specified)	NOMO-1 viab 106.9 (no result: PD-1 reverse act)

Screening results: PubChem, Broad Institute
